Reference: the supplement of paper PMC11732987, “Enantioselective OTUD7B fragment discovery through chemoproteomics screening and high-throughput optimisation” (Communications Chemistry, 2025)

Experiments:
Experiment in all cases: log2 ratio of Biotin-Ahx-Ub-VS probe labelling (fragment/DMSO); higher = less target engagement (more negative = stronger competition), active = hit call of the paper (q ≤ 0.05, log2 ratio ≤ -1)
Conditions in all cases: compound concentration: 200 uM; treatment time: 3 h
[1] = molecular target: USP34 (UniProt Q70CQ2)
How it was run: (§1)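 HEK293T lysate (495 µg per sample, in Tris/CHAPS/IGEPAL buffer with protease inhibitors) was treated in triplicate with fragment at 200 µM or with DMSO for 3 h. It was then treated with Biotin-Ahx-Ub-VS (0.5 µM final) for 1 h. Labelled DUBs were NeutrAvidin-enriched, digested with LysC and trypsin, and run by diaPASEF LC-MS/MS. Spectronaut label-free quantities were global-median-normalised. Values are average log2 ratios fragment/DMSO by unpaired t-test, using proteins with ≥2 unique peptides.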

[2] = molecular target: T1, USP36 (UniProt Q9P275)
T1 sequence (whole entry): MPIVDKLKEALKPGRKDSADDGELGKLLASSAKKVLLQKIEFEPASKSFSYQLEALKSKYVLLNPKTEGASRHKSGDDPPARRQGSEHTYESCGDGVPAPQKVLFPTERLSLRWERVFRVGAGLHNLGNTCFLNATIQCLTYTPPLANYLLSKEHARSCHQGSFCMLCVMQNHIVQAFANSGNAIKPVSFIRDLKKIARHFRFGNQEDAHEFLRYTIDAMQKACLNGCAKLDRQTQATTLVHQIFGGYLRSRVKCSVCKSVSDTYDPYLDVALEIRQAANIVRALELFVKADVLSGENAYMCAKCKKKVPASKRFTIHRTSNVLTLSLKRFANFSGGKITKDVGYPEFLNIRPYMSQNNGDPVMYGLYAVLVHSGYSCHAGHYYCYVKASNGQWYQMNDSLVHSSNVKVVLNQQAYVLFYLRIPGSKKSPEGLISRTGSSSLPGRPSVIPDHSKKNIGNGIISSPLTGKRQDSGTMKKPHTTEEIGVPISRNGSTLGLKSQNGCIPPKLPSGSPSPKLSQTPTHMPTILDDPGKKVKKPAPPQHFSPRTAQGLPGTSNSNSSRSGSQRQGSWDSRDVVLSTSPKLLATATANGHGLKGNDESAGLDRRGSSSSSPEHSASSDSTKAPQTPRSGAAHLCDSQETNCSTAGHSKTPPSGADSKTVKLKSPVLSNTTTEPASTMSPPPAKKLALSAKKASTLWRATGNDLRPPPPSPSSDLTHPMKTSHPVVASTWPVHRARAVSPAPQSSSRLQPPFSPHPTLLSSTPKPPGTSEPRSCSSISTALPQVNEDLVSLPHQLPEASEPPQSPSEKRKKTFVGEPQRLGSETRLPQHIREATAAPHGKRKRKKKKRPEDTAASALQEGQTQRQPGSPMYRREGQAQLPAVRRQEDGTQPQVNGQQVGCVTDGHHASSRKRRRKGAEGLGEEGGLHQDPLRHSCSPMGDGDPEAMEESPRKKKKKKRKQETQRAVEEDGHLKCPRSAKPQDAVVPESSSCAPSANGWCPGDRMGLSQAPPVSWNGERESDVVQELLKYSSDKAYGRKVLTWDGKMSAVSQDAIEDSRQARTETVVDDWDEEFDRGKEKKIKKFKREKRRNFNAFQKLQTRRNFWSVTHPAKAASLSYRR
How it was run: as §1

[3] = molecular target: T2, USP38 (UniProt Q8NB14)
T2 sequence (whole entry): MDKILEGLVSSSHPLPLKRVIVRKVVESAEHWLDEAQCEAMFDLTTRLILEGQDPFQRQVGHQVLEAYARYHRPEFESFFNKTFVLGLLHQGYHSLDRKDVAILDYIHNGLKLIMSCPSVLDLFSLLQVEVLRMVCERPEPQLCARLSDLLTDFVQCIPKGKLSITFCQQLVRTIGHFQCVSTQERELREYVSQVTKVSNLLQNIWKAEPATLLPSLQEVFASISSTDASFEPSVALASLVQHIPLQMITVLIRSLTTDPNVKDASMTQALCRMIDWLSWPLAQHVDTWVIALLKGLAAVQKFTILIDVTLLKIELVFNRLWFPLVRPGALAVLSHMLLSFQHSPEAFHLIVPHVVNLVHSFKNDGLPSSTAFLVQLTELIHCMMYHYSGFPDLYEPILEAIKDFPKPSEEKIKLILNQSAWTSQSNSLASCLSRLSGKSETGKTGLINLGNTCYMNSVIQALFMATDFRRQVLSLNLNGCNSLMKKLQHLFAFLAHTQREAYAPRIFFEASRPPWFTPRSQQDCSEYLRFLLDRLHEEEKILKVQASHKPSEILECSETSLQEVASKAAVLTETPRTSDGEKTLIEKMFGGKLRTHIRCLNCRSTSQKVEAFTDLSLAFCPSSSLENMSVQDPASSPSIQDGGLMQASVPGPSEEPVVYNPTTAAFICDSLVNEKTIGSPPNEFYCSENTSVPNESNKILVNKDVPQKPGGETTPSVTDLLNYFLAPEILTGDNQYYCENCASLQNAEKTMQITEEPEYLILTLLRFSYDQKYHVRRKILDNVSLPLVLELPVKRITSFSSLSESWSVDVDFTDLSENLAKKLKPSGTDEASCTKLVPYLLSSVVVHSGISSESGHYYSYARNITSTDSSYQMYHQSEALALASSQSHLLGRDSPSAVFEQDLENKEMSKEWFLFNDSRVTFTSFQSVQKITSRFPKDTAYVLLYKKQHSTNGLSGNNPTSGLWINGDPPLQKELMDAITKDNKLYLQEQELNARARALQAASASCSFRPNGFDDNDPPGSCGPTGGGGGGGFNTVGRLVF
How it was run: as §1

[4] = molecular target: T3, USP39 (UniProt Q53GS9)
T3 sequence (whole entry): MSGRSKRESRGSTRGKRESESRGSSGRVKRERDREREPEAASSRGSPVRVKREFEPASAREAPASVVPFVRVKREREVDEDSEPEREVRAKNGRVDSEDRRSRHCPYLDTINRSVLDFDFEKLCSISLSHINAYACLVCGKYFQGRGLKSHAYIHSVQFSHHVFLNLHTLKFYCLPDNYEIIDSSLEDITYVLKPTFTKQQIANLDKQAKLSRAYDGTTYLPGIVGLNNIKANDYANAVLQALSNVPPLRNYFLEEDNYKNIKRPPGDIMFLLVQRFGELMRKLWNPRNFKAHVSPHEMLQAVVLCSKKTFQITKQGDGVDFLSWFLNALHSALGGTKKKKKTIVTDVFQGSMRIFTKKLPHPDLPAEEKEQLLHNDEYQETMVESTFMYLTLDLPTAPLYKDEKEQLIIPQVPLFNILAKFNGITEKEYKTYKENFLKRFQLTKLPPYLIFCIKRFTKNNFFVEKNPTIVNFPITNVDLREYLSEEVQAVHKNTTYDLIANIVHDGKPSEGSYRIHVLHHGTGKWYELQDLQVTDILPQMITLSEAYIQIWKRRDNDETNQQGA
How it was run: as §1

[5] = molecular target: T4, USP4 (UniProt Q13107)
T4 sequence (whole entry): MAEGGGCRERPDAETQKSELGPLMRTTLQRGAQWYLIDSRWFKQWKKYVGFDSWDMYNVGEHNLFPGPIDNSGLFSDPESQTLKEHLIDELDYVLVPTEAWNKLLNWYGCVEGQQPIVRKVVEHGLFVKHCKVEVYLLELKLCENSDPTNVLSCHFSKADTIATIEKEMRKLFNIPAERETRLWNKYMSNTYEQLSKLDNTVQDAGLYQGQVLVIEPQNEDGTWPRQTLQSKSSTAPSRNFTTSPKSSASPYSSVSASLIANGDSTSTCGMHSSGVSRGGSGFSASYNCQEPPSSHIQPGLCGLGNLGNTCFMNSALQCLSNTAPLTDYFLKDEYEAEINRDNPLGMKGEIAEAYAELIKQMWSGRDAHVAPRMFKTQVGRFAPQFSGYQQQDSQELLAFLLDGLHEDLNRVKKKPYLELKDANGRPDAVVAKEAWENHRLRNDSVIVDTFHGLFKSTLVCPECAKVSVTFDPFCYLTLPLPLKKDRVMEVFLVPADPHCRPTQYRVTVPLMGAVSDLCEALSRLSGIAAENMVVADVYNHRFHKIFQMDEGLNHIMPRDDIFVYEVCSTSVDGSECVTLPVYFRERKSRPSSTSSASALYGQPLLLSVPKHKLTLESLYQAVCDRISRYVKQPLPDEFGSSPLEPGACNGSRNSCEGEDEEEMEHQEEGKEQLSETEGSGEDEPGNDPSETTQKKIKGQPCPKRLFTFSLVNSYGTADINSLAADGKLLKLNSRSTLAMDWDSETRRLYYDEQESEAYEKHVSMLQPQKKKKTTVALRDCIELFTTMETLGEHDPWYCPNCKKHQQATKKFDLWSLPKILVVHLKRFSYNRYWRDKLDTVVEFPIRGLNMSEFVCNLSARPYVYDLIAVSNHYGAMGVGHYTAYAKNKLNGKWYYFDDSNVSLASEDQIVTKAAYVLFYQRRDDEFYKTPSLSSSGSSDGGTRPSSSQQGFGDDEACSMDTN
How it was run: as §1

Measured: log2 ratio of Biotin-Ahx-Ub-VS probe labelling

USP34, sequence (Q70CQ2 whole entry, the tested form may be a part): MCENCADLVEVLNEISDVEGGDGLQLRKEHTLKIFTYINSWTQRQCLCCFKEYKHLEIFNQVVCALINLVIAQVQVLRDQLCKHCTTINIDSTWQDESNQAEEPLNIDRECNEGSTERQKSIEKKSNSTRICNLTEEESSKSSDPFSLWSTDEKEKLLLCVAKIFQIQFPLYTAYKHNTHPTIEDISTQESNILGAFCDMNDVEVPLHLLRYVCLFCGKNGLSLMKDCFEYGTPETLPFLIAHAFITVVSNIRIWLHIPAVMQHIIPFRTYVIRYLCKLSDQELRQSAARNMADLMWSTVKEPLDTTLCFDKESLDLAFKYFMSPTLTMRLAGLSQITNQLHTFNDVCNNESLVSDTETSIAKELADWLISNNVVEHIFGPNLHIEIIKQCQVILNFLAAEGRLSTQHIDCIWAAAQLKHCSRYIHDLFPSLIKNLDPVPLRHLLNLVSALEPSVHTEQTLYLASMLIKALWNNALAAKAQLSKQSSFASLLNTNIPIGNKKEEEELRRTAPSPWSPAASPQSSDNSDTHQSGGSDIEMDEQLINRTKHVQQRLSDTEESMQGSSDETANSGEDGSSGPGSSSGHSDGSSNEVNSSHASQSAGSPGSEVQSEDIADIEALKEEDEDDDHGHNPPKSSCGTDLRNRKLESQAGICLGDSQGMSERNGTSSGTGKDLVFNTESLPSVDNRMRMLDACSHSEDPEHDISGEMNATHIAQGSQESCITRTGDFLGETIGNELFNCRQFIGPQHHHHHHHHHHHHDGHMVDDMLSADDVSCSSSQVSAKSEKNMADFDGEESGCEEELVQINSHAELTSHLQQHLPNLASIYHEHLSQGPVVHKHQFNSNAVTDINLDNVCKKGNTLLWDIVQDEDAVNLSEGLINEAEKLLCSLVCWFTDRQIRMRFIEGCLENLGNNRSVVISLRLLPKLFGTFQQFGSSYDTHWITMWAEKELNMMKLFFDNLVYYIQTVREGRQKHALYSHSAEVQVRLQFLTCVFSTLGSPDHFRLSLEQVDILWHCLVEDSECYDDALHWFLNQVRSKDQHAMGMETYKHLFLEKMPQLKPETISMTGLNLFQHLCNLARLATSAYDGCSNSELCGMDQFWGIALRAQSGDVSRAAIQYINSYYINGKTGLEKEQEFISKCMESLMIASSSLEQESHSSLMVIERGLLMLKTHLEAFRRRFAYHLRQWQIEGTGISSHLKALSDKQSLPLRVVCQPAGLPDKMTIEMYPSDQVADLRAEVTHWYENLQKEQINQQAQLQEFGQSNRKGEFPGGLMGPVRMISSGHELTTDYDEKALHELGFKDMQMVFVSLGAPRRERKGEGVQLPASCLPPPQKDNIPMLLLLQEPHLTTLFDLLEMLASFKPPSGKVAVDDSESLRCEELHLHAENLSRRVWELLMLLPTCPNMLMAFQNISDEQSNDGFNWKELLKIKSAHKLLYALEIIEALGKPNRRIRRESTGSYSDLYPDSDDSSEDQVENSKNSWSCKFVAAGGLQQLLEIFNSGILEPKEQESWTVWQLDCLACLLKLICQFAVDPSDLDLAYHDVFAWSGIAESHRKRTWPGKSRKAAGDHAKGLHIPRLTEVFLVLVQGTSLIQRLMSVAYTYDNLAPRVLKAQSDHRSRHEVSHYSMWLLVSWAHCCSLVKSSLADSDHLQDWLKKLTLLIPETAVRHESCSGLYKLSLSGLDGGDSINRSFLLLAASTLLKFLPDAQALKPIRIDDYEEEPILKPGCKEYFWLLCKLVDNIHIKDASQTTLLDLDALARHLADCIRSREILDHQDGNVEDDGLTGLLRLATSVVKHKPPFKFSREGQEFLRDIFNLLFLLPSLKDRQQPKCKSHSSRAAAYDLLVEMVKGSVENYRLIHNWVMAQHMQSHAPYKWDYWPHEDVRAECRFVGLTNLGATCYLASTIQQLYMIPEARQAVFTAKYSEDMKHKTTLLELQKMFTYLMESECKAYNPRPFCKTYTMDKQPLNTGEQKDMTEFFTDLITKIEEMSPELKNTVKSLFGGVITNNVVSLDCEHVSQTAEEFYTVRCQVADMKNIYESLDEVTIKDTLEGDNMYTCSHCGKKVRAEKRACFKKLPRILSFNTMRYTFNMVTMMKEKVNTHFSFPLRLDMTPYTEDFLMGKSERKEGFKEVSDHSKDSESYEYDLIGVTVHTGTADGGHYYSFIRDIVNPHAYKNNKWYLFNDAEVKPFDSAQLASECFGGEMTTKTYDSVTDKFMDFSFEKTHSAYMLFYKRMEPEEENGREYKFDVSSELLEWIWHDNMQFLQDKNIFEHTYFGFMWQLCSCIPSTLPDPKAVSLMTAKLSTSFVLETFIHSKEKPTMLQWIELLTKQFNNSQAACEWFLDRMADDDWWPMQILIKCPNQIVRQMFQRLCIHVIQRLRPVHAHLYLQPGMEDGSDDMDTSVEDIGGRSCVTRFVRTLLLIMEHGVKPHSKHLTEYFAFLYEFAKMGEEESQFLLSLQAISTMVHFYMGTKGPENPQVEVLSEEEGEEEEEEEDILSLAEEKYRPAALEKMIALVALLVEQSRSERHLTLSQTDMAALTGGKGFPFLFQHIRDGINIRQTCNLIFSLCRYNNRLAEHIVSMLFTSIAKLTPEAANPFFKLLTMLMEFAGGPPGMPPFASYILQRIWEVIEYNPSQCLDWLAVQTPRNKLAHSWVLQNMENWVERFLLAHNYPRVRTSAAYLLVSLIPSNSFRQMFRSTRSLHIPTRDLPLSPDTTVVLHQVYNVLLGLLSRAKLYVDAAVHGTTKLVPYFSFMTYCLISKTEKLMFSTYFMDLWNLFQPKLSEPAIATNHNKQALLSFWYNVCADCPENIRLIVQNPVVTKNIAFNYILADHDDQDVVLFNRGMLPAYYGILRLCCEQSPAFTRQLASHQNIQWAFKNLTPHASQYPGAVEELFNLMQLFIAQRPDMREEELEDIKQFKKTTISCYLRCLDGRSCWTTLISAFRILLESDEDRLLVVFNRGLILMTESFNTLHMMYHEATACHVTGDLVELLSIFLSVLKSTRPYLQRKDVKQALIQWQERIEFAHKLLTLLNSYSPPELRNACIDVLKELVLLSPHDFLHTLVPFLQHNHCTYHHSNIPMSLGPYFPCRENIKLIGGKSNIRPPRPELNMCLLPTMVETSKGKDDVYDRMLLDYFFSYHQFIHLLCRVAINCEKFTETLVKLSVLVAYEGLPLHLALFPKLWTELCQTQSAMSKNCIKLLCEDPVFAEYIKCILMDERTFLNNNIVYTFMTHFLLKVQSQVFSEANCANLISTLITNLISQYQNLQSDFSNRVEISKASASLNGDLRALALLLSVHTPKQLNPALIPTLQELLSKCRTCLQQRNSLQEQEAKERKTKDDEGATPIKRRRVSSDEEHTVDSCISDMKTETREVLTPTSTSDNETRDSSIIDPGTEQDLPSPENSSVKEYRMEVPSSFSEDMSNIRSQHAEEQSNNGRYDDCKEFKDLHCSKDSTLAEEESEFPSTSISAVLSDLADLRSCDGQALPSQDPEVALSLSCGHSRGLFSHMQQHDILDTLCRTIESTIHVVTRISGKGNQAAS

O=C(CCl)N1c2ccccc2NC(=O)C12CCCC2
inactive: [1] -0.193 | [2] 0.111 | [3] 0.18 | [4] 0.678 | [5] -0.0657
